The text below walks through data of PubChem BioAssay AID2783 (National Center for Advancing Translational Sciences (NCATS), 2010).

Each structure is given as a SMILES string. Records with an inconclusive call do not appear. Unmarked numbers belong to inactive results. The call rests on the fitted dose curve; in most records, active means well fitted inhibition curve with a large enough effect in the polarisation, with a control signal flat (not every such curve was filed as active); inconclusive means small, poorly fitted or top-dose-only effect, or effect the other way, or a change in a side signal; inactive means no such curve, though single readings can be large or run the other way; the % refers to the polarisation.
On the % scale 0 is the no-effect control and ±100 the full control effect.

For the assay, the target named is Menin (Homo sapiens) (UniProt O00255). Description: Confirmation of Inhibitors Targeting the Menin-MLL Interaction in MLL Related Leukemias: Competition With Fluorescein Labeled MLL-derived Peptide. The conditions noted are these: Fluorescence polarization, fluorescein-MLL peptide displacement from menin; series mostly up to 100 µM; activity change, negative = inhibition: at the top concentration.
Sequence of Menin (Homo sapiens) (O00255 whole entry, looked up): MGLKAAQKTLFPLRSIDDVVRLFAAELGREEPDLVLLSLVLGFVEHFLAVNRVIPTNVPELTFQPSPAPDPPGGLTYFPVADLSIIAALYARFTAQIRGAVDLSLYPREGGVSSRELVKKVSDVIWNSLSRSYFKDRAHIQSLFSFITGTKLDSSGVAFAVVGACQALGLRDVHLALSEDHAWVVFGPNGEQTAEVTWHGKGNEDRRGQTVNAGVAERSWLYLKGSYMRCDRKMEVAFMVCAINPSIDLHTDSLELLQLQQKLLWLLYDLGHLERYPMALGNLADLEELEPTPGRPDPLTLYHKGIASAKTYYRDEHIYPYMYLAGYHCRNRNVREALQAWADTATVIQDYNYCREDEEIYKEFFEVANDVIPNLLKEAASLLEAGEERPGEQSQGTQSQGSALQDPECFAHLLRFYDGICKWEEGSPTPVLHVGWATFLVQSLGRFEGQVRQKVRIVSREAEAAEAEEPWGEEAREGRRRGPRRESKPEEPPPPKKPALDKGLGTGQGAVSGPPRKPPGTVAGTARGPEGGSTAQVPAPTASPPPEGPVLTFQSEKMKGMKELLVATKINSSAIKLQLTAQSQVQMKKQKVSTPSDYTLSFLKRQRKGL
With `O=C(N/N=C/c1cn(-c2ccccc2)nc1-c1cc2ccccc2o1)c1ccccc1Br`, the “activity change, negative = inhibition” value was -4.27%.

For the compound `CC(=O)c1cccc(OCC(O)CNCC2COc3ccccc3O2)c1` (stereo unspecified), the “activity change, negative = inhibition” value is 0.566%.

`CN(C)CCCNCC(=O)c1c(-c2ccccc2)n(C)c2ccccc12`: the “activity change, negative = inhibition” value was -0.739%.

In the case of `COc1cccc(OC)c1NC(=O)CN1CCN(C)CC1`, the “activity change, negative = inhibition” value was -13.1%.

As for `Cc1ccccc1-c1n[nH]c(=S)n1C`, the “activity change, negative = inhibition” value is -8.37%.

Take `O=C(C1CCCN(Cc2cccc(Cl)c2)C1)N1CCCCC1` (stereo unspecified): the “activity change, negative = inhibition” value is -5.74%.

Take `COc1cc(O)c(C(=O)c2ccccc2)cc1O`: the “activity change, negative = inhibition” value was 4.39% [at 288 µM].

With `CCOc1ccc(CCNC(=O)C(C)N2C(=O)CC(C)(C)Sc3ccccc32)cc1` (stereo unspecified), the “activity change, negative = inhibition” value is -0.246%.

As for `CCOC(=O)c1sc(NC(=O)Nc2ccc(Cl)cc2)nc1C`, the “activity change, negative = inhibition” value is -9.44%.

Regarding `O=C(/C=C/c1ccccc1)Nc1nnc(SCC(=O)c2ccc3ccccc3c2)s1`, the “activity change, negative = inhibition” value was -0.0809%.

On to `O=C(N1CCOCC1)N1CCN(S(=O)(=O)c2ccc(Cl)cc2)CC1`, for which the “activity change, negative = inhibition” value was -4.6%.

Consider `CC(CC(=O)Nc1nc2ccccc2[nH]1)n1ccnc1` (stereo unspecified), for which the “activity change, negative = inhibition” value was -18.8%.

With `COC(=O)c1cc(CNC(=O)CCCSc2ccccc2)ccc1OC`, the “activity change, negative = inhibition” value is -9.22%.

For the compound `NC(=O)C1CCN(C2=C(Cl)C(=O)c3ccccc3C2=O)CC1`, the “activity change, negative = inhibition” value is -7.88% [at 288 µM].

Regarding `Cc1ccc(F)c(C2C3C=CCC(C)C3C(=O)N2Cc2ccccc2)c1` (stereo unspecified), the “activity change, negative = inhibition” value is 10.6%.

Turning to `COc1ccc(S(=O)(=O)Nc2cc(SCC(=O)O)c(O)c3ccccc23)cc1`, the “activity change, negative = inhibition” value is 0.163% [at 288 µM].

Turning to `O=C(NNCS(=O)(=O)O)c1ccncc1`, the “activity change, negative = inhibition” value is -5.26%.

On to `Cc1ccc(NC(=O)CN(C)C(=O)COc2cccc3cccnc23)cc1`, for which the “activity change, negative = inhibition” value is -2.27% [at 288 µM].

On to `Cc1c(C(=O)OCC(=O)Nc2ccc(S(N)(=O)=O)cc2)oc2c1ccc1ccccc12`, for which the “activity change, negative = inhibition” value is 16.6%.

As to `COC(CSc1nc(N)c2c3c(sc2n1)CN(C)CC3)OC`, the “activity change, negative = inhibition” value is -18.1%.

Turning to `COc1ccc(-c2csc(NC(=O)c3cc(-c4cccs4)nc4ccccc34)n2)c(OC)c1`, the “activity change, negative = inhibition” value is -10.6%.
